Data on 40 compounds can be found in PubChem BioAssay (Tox21).

The structures appear in SMILES notation. Records with an inconclusive call do not appear. Where a call stands in place of a potency, no number is given. The source made the active and inactive calls. Calls come from the whole dose curve; as a rule, active = well fitted cell-killing curve with a large enough effect in the repeat runs; inconclusive = weak or mixed curves; inactive = no such curve, though single readings can be large or run the other way.

This test in a line: qHTS assay to identify small molecule antagonists of the androgen receptor (AR) signaling pathway - cell viability counter screen (AID 743033; note: nearly all actives have a fitted effect of over 45% in size). The following applies: AR-bla HEK293 viability, CellTiter-Glo luminescence, 16 h; series mostly up to 58.5 µM. An excerpt: National Center for Advancing Translational Sciences [NCATS]
NIH Chemical Genomics Center [NCGC]
U.S. Environmental Protection Agency [EPA]
National Institutes of Environmental Health Sciences [NIEHS]
National Toxicology Program [NTP]
U.S. Food and Drug Administration [FDA]
Androgen receptor (AR), a nuclear hormone receptor, plays a critical role in AR-dependent prostate cancer and other androgen related diseases. Endocrine disrupting chemicals (EDCs) and their interactions with steroid hormone receptors like AR may cause disruption of normal endocrine function as well as interfere with metabolic homeostasis, reproduction, developmental and behavioral functions. To identify the compounds that inhibit AR signaling, GeneBLAzer AR-UAS-bla-GripTite cell line (Invitrogen, Carlsbad, CA, USA) containing a beta-lactamase reporter gene under control of an Upstream Activator Sequence (UAS) stably integrated into HEK293 cells was used to screen the Tox21 10K compound library. The cytotoxicity of the Tox21 compound library against the AR-bla cell line was tested in parallel by measuring the cell viability using CellTiter-Glo assay in the same wells.
Tox21 Assay Protocol Summary:
AR-bla cells were dispensed at 2,000 cells/5 uL of assay medium per well into black wall/clear-bottom 1536-well plates using a Multidrop Combi (ThermoFisher Scientific, Waltham, MA) dispenser. After the assay plates were incubated at a 37C and 5% CO2 for 4 hr, 23 nL of compounds dissolved in DMSO, positive controls or DMSO only was transferred to the assay plate by a Pintool station (Kalypsys, San Diego, CA), followed by addition of 1 uL of agonist (R1881) in culture medium using a Bioraptr Flying Reagent Dispenser (FRD) workstation (Beckman Coulter, Indianapolis, IN, USA). The plates were incubated at a 37C and 5% CO2 for 16 h. After 1 uL of LiveBLAzerTM B/G FRET substrate was added using a Bioraptr FRD, the plates were incubated at room temperature for 2 h and fluorescence intensity was measured by an Envision plate reader (PerkinElmer, Shelton, CT). For cell viability readout that measures cytotoxicity, 4 ul/well of CellTiter-Glo reagent was added into the assay plates using a Bioraptr FRD. After 30 min incubation at room temperature, the luminescence intensity in the plates was measured using a ViewLux (PerkinElmer) plate reader.
(In general: qHTS replaces the single test concentration by a dilution series.)
Consider `Nc1ccc(C(=O)Oc2ccccc2)c(O)c1`, for which the Potency result is “inactive”.

Consider `COC(=O)c1cc(Cl)ccc1[N+](=O)[O-]`, for which the Potency entry is “inactive”.

Take `Nc1ccc(-c2ccc(F)cc2)cc1`: the Potency result was “inactive”.

For `O=C(O)c1cc(C(=O)O)cc([N+](=O)[O-])c1`, the Potency result was “inactive”.

Consider `O=c1[nH][nH]c2ccccc12`, for which the Potency entry was “inactive”.

In the case of `CCCN(C1CCN(C(=O)C2CCNCC2)CC1)[C@@H]1CCc2ccc(OC)cc2C1`, the Potency result was “inactive”.

For the compound `CCCCCCCCCCCCCCCCC(=O)O`, the Potency entry is “inactive”.

As to `O=C(OCCCCCOC(=O)c1ccccc1)c1ccccc1`, the Potency result was “inactive”.

As for `O=C(O)c1cccc(C(=O)O)c1C(=O)O`, the Potency entry was “inactive”.

`CCOc1ccccc1O`: the Potency result was “inactive”.

For `C[Si](C)(C)O[Si](C)(C)O[Si](C)(C)C`, the Potency result is “inactive”.

Take `Nc1cccc2c(=O)[nH][nH]c(=O)c12`: the Potency entry was “inactive”.

Regarding `N#Cc1ccc(CC(=O)c2cccc(C(F)(F)F)c2)cc1`, the Potency entry is “inactive”.

On to `C/C(=C\C(C)CC(C)CC(C)C)C1CC(=O)OC1=O` (stereo not given), for which the Potency entry was “inactive”.

Take `O=C(O)c1cccnc1Nc1cccc(C(F)(F)F)c1`: the Potency result was “inactive”.

For `CCCC1CCOC(C)S1` (stereo not given), the Potency entry is “inactive”.

For `O=[N+]([O-])c1ccc(Cl)cc1Cl`, the Potency entry is “inactive”.

`COc1cccc([C@H](O)C2CCN(CCc3ccc(F)cc3)CC2)c1OC`: the Potency result is “inactive”.

As to `FC1(F)C(F)(F)C(F)(F)C2(F)C(F)(C1(F)F)C(F)(F)C(F)(F)C1(F)C(F)(F)C(F)(F)C(F)(F)C(F)(F)C12F` (stereo not given), the Potency entry was “inactive”.

`CC(C(=O)O)c1ccc2c(c1)Cc1cccnc1O2` (stereo not given): the Potency entry is “inactive”.

In the case of `Sc1nc(S)nc(S)n1`, the Potency entry is “inactive”.

Regarding `COC(=O)Cc1cccc2ccccc12`, the Potency result was “inactive”.

With `CC/C=C\CCO`, the Potency result was “inactive”.

As for `CC(C)(Cc1c[nH]c2ccccc12)NCC(O)COc1ccccc1C#N` (stereo not given), the Potency result was “inactive”.

Regarding `CCCCC(CC)COCCC#N` (stereo not given), the Potency entry was “inactive”.

Regarding `O=C(OCCOCCOCCOC(=O)c1ccccc1)c1ccccc1`, the Potency result is “inactive”.

Regarding `C=C[Si]1(C)O[Si](C)(C=C)O[Si](C)(C=C)O[Si](C)(C=C)O1` (stereo not given), the Potency result is “inactive”.

Regarding `CCc1ccc2c(c1)C(=O)c1ccccc1C2=O`, the Potency entry is “inactive”.

With `CS(C)=O`, the Potency result is “inactive”.

Regarding `CCCCCCCCS`, the Potency entry was “inactive”.

Take `CC1(C)[C@@H]2CC[C@]3(C2)[C@@H]1C(=O)CCC3(C)C`: the Potency entry was “inactive”.

Consider `O=C(O)c1ccccc1-n1cc(C(=O)O)c(=O)c2cc(Nc3c(F)cc(F)cc3Cl)c(Cl)cc21`, for which the Potency entry was “inactive”.

On to `Oc1ccc(Oc2ccccc2)cc1`, for which the Potency result is “inactive”.

As to `COC(=O)/C=C/C(C)=C\C=C\C(C)=C\C=C\C=C(C)\C=C\C=C(C)\C=C\C(=O)O`, the Potency result is “inactive”.

Turning to `CCCCCO`, the Potency entry is “inactive”.

Consider `CC(CCl)OC(C)CCl` (stereo not given), for which the Potency result is “inactive”.

For `CCn1nc(Cc2ccccc2)cc1C1CCN(C[C@H]2C[C@H](N(C)[C@@H](C(=O)O)C(C)C)C[C@@H]2c2cccc(F)c2)CC1`, the Potency entry is “inactive”.

As for `CC(C)Oc1ccccc1O`, the Potency result is “inactive”.

`Clc1cccc(C(c2ccc3nc[nH]c3c2)n2ccnc2)c1` (stereo not given): the Potency result is “inactive”.

In the case of `CC(C)CCCCCOC(=O)CS`, the Potency entry is “inactive”.
